Records with an inconclusive call do not appear. The source made the active and inactive calls. Unless noted, calls come from the whole dose curve; as a rule, active = well fitted curve in the direction sought with a large enough effect; inconclusive = small, poorly fitted or top-dose-only effect, or another doubt; inactive = no such curve, though single readings can be large; an effect the other way counts as inactive or inconclusive.

The nature of test [1]: qHTS assay for small molecule agonists of retinoid X receptor alpha signaling (AID 588544). The settings on record: HEK293T RXRa-UAS-bla, beta-lactamase reporter, 18 h; 530 nm emission.
Test [2] deals with Nuclear receptor subfamily 1 group I member 2 (Rattus norvegicus) (UniProt Q9R1A7). The experiment in a line: qHTS assay for small molecule activators of the rat pregnane X receptor (rPXR) signaling pathway (AID 651751; call rule not given here; note: 0% is about no effect). The settings on record: rPXR reporter cells, luciferase (One-Glo), 24 h.
Sequence of Nuclear receptor subfamily 1 group I member 2 (Rattus norvegicus) (Q9R1A7 whole entry, looked up): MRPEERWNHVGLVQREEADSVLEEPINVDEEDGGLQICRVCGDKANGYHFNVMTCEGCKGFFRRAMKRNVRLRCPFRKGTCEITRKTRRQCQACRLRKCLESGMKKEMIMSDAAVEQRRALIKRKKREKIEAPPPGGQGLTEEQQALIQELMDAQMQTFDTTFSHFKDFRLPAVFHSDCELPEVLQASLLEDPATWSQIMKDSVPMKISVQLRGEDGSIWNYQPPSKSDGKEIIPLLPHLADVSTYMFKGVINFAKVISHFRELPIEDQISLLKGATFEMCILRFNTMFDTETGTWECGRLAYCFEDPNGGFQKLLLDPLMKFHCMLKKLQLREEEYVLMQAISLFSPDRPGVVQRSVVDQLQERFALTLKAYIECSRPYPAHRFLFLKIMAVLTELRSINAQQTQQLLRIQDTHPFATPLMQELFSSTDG
The nature of test [3]: S16 Schwann cell PMP22 intronic element firefly luciferase assay (AID 624032).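 Note: plate controls were DMSO for no effect and PTC124 positive control mean for full effect; nearly all actives have a fitted effect of over 30% in size.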 The settings on record: S16 rat Schwann cells, PMP22 element FLuc, 24 h; series mostly up to 57.5 µM. The method, boiled down: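 Luciferase reporter of PMP22 intronic-element expression in stably transfected S16 rat Schwann cells, read by ONE-Glo luminescence after 24 h compound exposure at 37 C. Activity scaled between DMSO (0%) and positive-control PTC124; concentration-effect curves quality-classified.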

The nature of test [4]: S16 Schwann cell PMP22 intronic element beta-lactamase assay (AID 624044; calls by dose curve;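 note: 0% = DMSO and -100% = potassium clavulanate positive control; nearly all actives have a fitted effect of over 15% in size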). The settings on record: S16 rat Schwann cells, PMP22 element beta-lactamase FRET, 24 h; ratio activity, negative = inhibition: at 38.3 µM (top of the series) unless noted. The gist of the method:
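Beta-lactamase reporter under a PMP22 intronic regulatory element in stable S16 rat Schwann cells; 24 h compound exposure. 460 nm blue signal normalized between DMSO (0%) and potassium clavulanate, with 535 nm FRET tracking viability; curves classed by r2 and response.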

The subject of test [5] is 7G8. The test can be described thus: qHTS profiling for inhibitors of Plasmodium falciparum proliferation (AID 504749).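 For activity, negative = inhibition: 0% = DMSO vehicle and full inhibition = artemisinin control.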 Note: nearly all actives have a fitted effect of over 60% in size. Note: potency is the fitted concentration of half-maximal effect. The settings on record: P. falciparum in erythrocytes, SYBR Green DNA, 72 h; series mostly up to 12.8 µM. The method, boiled down: (§1)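 In a 72 h erythrocytic culture (37 C, humidified, 5% CO2) at 2.5% hematocrit and 0.3% starting parasitemia, compounds were tested; SYBR Green I in detergent lysis buffer stained parasite DNA overnight.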
In general terms: Quantitative high-throughput screening tests each substance at several concentrations.

The subject of test [6] is CP191. The description is as above. The settings on record: P. falciparum in erythrocytes, SYBR Green DNA, 72 h; series mostly up to 28.7 µM. The gist of the method:
as §1

Test [7] has as its system CP201. Described as above. The settings on record: P. falciparum in erythrocytes, SYBR Green DNA, 72 h; series mostly up to 28.7 µM. The gist of the method: as §1
Test [8] concerns CP237. Described as above. The settings on record: P. falciparum in erythrocytes, SYBR Green DNA, 72 h; series mostly up to 28.7 µM. The method, boiled down: as §1
Test [9] deals with CP291. The description is as above. The settings on record: P. falciparum in erythrocytes, SYBR Green DNA, 72 h; series mostly up to 28.7 µM. The method, boiled down:
as §1

In test [10] the test system is CP297. Described as above. The settings on record: P. falciparum in erythrocytes, SYBR Green DNA, 72 h; series mostly up to 28.7 µM. The method, boiled down:
as §1

Test [11] concerns CP315. The test is described as above. The settings on record: P. falciparum in erythrocytes, SYBR Green DNA, 72 h; series mostly up to 28.7 µM. The gist of the method: as §1
Test [12] relates to CP325. The description is as above. The settings on record: P. falciparum in erythrocytes, SYBR Green DNA, 72 h; series mostly up to 28.7 µM. The method, boiled down: as §1
Test [13] relates to CP329. Described as above. The settings on record: P. falciparum in erythrocytes, SYBR Green DNA, 72 h; series mostly up to 28.7 µM. The gist of the method:
as §1

Test [14] relates to DIV14. The test is described as above. The settings on record: P. falciparum in erythrocytes, SYBR Green DNA, 72 h; series mostly up to 28.7 µM. The gist of the method:
as §1

For test [15], the system named is DIV17. The description is as above. The settings on record: P. falciparum in erythrocytes, SYBR Green DNA, 72 h; series mostly up to 28.7 µM. The method, boiled down:
as §1

Test [16] concerns Dd2. The test is described as above. The settings on record: P. falciparum in erythrocytes, SYBR Green DNA, 72 h; series mostly up to 28.7 µM. The gist of the method:
as §1

Test [17] has as its system FAB9. The test is described as above. The settings on record: P. falciparum in erythrocytes, SYBR Green DNA, 72 h; series mostly up to 28.7 µM. The method, boiled down:
as §1

Test [18] concerns PC26. Described as above. The settings on record: P. falciparum in erythrocytes, SYBR Green DNA, 72 h; series mostly up to 28.7 µM. The method, boiled down: as §1
In test [19] the test system is SC27B. The test is described as above. The settings on record: P. falciparum in erythrocytes, SYBR Green DNA, 72 h; series mostly up to 28.7 µM. The method, boiled down: as §1
Test [20] deals with TAB113. The test is described as above. The settings on record: P. falciparum in erythrocytes, SYBR Green DNA, 72 h; series mostly up to 28.7 µM. The method, boiled down: as §1

For the compound `CNC(=O)N(C)c1nnc(C(C)(C)C)s1`, the max response in test [1] is -5.03%; in [2] it was 4.69% (inactive).

`CC(=O)OCC(=O)[C@@H]1CC[C@H]2[C@H]3CC[C@H]4C[C@@H](O)CC[C@]4(C)[C@@H]3C(=O)C[C@@]12C`: the Potency result in test [3], in [4], in test [5], in [6], in [7] and in test [8] was “inactive” throughout. For the same compound, the Potency result in test [9], in [10], in [11], in test [12], in [13] and in [14] was “inactive” in each case. Moreover, the Potency entry in test [15], in test [16], in test [17], in test [18], in test [19] and in [20] was “inactive” in each case.

With `C[N+]1([O-])[C@@H]2CC[C@H]1CC(OC(=O)[C@@H](CO)c1ccccc1)C2` (some centres undefined), the Potency entry in test [3], in test [4], in test [5], in test [6], in [8] and in [9] was “inactive” each time. Also, the Potency result in [10], in test [11], in test [12], in test [13], in [14] and in [15] was “inactive” throughout. For the same compound, the Potency result in test [16], in test [17], in test [18], in [19] and in test [20] was “inactive” in each case.

On to `C[C@@H]1O[C@H](O[C@@H]2C=C3CC[C@H]4[C@@H](CC[C@]5(C)[C@@H](c6ccc(=O)oc6)CC[C@]45O)[C@@]3(C)CC2)[C@@H](O)[C@H](O)[C@@H]1O`, for which the Potency entry in test [4], in test [5], in test [6], in [7], in test [8] and in [9] was “inactive” each time. The Potency entry in test [10], in test [11], in test [12], in test [13], in test [14] and in [15] was “inactive” throughout. The Potency entry in test [16], in test [17], in test [19] and in [20] was “inactive” each time.

On to `CC(C)N(CC[C@@](C(N)=O)(c1ccccc1)c1ccccn1)C(C)C`, for which the Potency entry in test [3], in test [4], in test [5], in [6], in [7] and in [8] was “inactive” each time. Also, the Potency entry in [9], in test [10], in test [11], in [12], in test [13] and in test [14] was “inactive” in each case. In addition, the Potency result in [15], in [16], in [17], in test [18], in test [19] and in [20] was “inactive” throughout.

As to `CN(C)[C@@H]1C(=O)C(C(N)=O)=C(O)[C@]2(O)C(=O)C3=C(O)c4c(O)ccc(Cl)c4[C@](C)(O)[C@H]3C[C@@H]12`, the Potency result in [3], in [4], in [7], in test [8], in test [10] and in test [11] was “inactive” each time. The Potency result in test [12], in test [13], in test [14], in [15], in test [17] and in test [18] was “inactive” throughout. The Potency entry in test [19] and in test [20] was “inactive” in each case.

Consider `Clc1ccc([C@@H](OCCN2CCCCC2)c2ccccc2)cc1`, for which the Potency entry in test [3], in test [4], in [7], in test [8], in test [9] and in test [10] was “inactive” throughout. Also, the Potency result in test [11], in test [13] and in test [17] was “inactive” throughout. The Potency in test [5] was 3.55 µM (active); in test [15] it was 4.55 µM (active); in [16] it was 4.47 µM (active).

With `CCN[C@]1(c2cccs2)CCCCC1=O`, the Potency entry in test [3], in test [4], in test [5], in [6], in [7] and in test [9] was “inactive” throughout. Moreover, the Potency entry in test [10], in test [11], in [12], in test [13], in test [14] and in test [15] was “inactive” throughout. Further, the Potency result in test [16], in test [17], in test [18], in [19] and in test [20] was “inactive” throughout.

`CNc1ccc(C(=O)CC(O)CCC(C)C2OC(=O)CC(O)CC(=O)CC(O)CC(O)CC(O)CC(O)CC3(O)CC(O)C(C(=O)OC)C(CC(O[C@@H]4OC(C)C(O)C(N)C4O)/C=C/C=C/C=C/C=C/C=C/C=C/C=C/C2C)O3)cc1` (some centres undefined): the Potency entry in test [5], in [6], in test [7], in test [8], in [9] and in test [10] was “inactive” each time. Also, the Potency result in test [11], in test [12], in [13], in [14], in [15] and in test [16] was “inactive” in each case. Moreover, the Potency result in test [17], in test [18] and in [19] was “inactive” in each case.
